# Screening results as filed in PubChem.
# Wnt act = Wnt/beta-catenin pathway activators, primary screen, cell-based, plate reader, single point. Wnt/beta-catenin reporter cell assay, activator. hit rate 1.2% among 300,000. activation, % at 9.35 µM; in the data active means activation above about 30%, passing the limit was not always enough; inconclusive means no clear call, values can overlap the other calls;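 further: 0% = neutral control wells and 100% = positive control wells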
# PfHsp90 yeast 2 = growth inhibition of PfHsp90-expressing yeast, primary screen, antimalarial PfHsp90 inhibitor project, S. cerevisiae, BacTiter-Glo luminescence, single point, set 2; inhibition, % at 9.4 µM; hit rate 0.32% among 310,000; BacTiter-Glo ATP, 48 h; yeast lacking PDR1 and PDR3 efflux regulators; AID 504621, 2011;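 active means every replicate shows inhibition above about 80%, whatever the replicate mean, limit read from the data; inconclusive means mean inhibition reaches the set limit but some replicate falls short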;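 further: 0% = DMSO neutral controls and 100% = 20 µM radicicol positive controls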
# TRPM1 prom inh = inhibitors of MITF-dependent TRPM1 promoter reporter, primary screen, cell-based, SK-MEL-5, single point, luciferase; SK-MEL-5 TRPM1 promoter luciferase, 24 h; inhibition, % at 12.5 µM; hit rate 0.83% among 330,000;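 active means mean inhibition across replicates of 60% or more, whatever share of single replicates reaches that level; inconclusive means some that reach 60%, reason not given; inactive means mean inhibition across replicates below 60%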
# MITF TRPM1 HTS = activators of MITF-driven TRPM1 promoter reporter, primary screen, cell-based, SK-MEL-5, luciferase, single point | SK-MEL-5 TRPM1-promoter luciferase, 24 h; % of positive control, neutral wells = 0 | activation, % at 12.5 µM | hit rate 0.75% among 300,000 | AID 588334, 2011;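 active means mean activation of at least 80% with every replicate also reaching 80%; inconclusive means mean reaches 80% but some replicate falls short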;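 further: 0% = neutral control wells and 100% = parthenolide positive control wells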
# NSD2 HMT inh = NSD2 histone methyltransferase inhibitors, primary screen, biochemical, AlphaScreen, single concentration, set 2; Histone-lysine N-methyltransferase NSD2 (Homo sapiens), O96028; inhibition, % at 12.5 µM; NSD2 peptide methylation, 120 min; hit rate 0.54% among 310,000; in the data active means inhibition above about 50%
# Target sequence (O96028 whole entry, looked up): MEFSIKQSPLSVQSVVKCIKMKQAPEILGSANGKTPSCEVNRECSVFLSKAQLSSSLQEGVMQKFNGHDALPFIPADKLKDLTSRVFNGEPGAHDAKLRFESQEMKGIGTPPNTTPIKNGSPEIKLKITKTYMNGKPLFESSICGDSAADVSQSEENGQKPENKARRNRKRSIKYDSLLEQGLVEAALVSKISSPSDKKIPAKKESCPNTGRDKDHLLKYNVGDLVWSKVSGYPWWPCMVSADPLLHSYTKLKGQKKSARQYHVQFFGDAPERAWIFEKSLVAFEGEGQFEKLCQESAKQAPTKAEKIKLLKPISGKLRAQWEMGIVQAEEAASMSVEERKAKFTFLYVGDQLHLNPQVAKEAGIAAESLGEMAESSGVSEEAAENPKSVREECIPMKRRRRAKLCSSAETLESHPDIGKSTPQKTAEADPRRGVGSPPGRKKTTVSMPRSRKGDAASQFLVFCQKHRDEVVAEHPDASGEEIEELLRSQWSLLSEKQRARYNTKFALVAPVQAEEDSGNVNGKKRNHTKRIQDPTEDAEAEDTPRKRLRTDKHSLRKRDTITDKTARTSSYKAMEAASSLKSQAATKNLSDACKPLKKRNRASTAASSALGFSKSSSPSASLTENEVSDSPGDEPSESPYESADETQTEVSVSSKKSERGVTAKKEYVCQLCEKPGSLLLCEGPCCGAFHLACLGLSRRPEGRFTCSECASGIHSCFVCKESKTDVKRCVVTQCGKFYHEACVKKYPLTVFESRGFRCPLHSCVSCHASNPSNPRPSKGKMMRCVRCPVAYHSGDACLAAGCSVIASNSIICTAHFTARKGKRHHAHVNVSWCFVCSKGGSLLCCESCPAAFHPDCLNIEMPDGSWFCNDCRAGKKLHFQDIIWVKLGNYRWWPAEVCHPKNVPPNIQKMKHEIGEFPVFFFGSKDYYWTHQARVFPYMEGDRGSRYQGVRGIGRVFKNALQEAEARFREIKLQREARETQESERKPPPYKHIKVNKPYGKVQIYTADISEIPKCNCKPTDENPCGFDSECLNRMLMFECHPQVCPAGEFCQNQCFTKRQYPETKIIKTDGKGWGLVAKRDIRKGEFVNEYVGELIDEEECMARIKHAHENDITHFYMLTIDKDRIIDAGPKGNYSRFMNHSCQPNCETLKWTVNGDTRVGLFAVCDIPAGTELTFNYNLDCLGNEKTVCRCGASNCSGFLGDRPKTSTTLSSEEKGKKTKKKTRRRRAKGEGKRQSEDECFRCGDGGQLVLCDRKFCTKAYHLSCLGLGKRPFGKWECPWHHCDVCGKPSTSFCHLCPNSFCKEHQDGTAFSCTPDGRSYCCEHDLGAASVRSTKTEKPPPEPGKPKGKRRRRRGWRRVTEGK
# Glyco luc inh = increase of ERlucT glycosylation luciferase signal, primary screen, N-linked glycosylation inhibitor project, D54 ERlucT cells, luminescence, set 2 | D54 ERlucT glycosylation luciferase reporter, 24 h; percent of 100 nM tunicamycin response | reporter increase, % at 12.5 µM | hit rate 0.23% among 360,000 | AID 588692, 2011;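 active means mean luciferase reporter signal, scaled so untreated is 0 and the glycosylation-blocking control 100, at or above a set limit in every replicate; inconclusive means mean reaches the limit but not every replicate does; inactive means mean below the limit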;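 further: luciferase carries N-glycosylation sites so blocking glycosylation raises the light; 0% = median of neutral control wells and 100% = median of 100 nM tunicamycin wells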
# Starred values were filed as active, the others as inactive; ? = inconclusive; . = no result given. A selection: hits, their analogues and other compounds. The true share with any hit is near 2.9%.
SMILES,Wnt act,PfHsp90 yeast 2,TRPM1 prom inh,MITF TRPM1 HTS,NSD2 HMT inh,Glyco luc inh
NS(=O)(=O)c1ccc(CCNC(=O)c2ccccc2Cc2ccccc2)cc1,30.8*,-19.4,4.9,-5.8,-1.5,0.2
Cc1cc(C)c2c(N)c3ccccc3nc2n1,-0.5,-18.3,66.2*,.,.,123.0*
COc1ccc2oc(C(=O)Nc3nccs3)c(C)c2c1,49.7*,.,-71.3,73.2,-1.4,-8.7
N#Cc1c(-c2ccccc2Cl)cc(-c2ccccc2)nc1Br,-1.1,3.8,16.7,-17.7,-0.8,-4.5
COc1cc(/C=C2\COC/C(=C\c3cc(OC)c(OC)c(OC)c3)C2=O)cc(OC)c1OC,-17.7,1.2,92.1*,-90.0,2.9,-22.2
CCOc1cccc(C(=O)NC(=S)Nc2ccccc2)c1,5.0,2.6,-84.7,92.9*,1.3,-1.4
Cc1ccc(-c2nc(NCCCN(C)C)c3ccccc3n2)cc1,-3.7,.,.,.,.,?
COc1ccc(OCCC(=O)Nc2ccccc2)cc1,4.8,8.4,-11.4,11.4,2.3,-0.7
CN(C)CCCNc1cc(C(C)(C)C)nc2c(-c3ccccc3)cnn12,43.4*,7.6,-61.7,.,0.0,-6.0
COc1ccc(-c2nnc(SCC(=O)Nc3ccc(S(=O)(=O)Nc4nccs4)cc3)n2-c2ccc(OC)cc2)cc1,.,.,.,.,0.9,.
C#CCOCCOCCOCCNc1nc(N2CCN(C(=O)CCCCCCCCCCNC(=O)[C@H](CCCCN)n3cc(C[C@@H](C)CC)nn3)CC2)nc(N2CCN(C(=O)CCCCCCCCCCNC(=O)[C@@H]([C@H](C)O)n3cc(C)nn3)CC2)n1,.,3.6,93.8*,-92.6,.,-23.0
O=C(/C=C/c1ccco1)Nc1cccnc1Cl,36.3*,-12.1,-45.6,.,12.2,-0.4
CC(C)CN(C(=O)CCNC(=O)c1ccccc1Cl)C1CCS(=O)(=O)C1 (stereo not given),32.4*,.,-1.3,1.0,0.0,1.6
Cc1ccc(Cl)c2c1=NC(=O)C=2c1[nH]c(=S)[nH]c1O,-0.4,12.9,9.2,-5.5,-0.1,0.9
CSc1ccccc1C(=O)Nc1nc2ccccc2[nH]1,16.0,8.7,-52.2,53.9,-3.2,0.1
CC(C)(C)c1cc(C(c2cccnc2)N2CCN(CCO)CC2)cc(C(C)(C)C)c1O (stereo not given),0.9,105.3*,79.1*,-79.4,7.7,-1.8
C/C(=N\Nc1nncc2ccccc12)c1ccc(OCC(=O)N(C)C)cc1,7.4,-13.9,-85.3,?,1.3,-1.9
O=C(C1CC1)N1CCc2cc(Br)cc(S(=O)(=O)N3CCCCCC3)c21,41.5*,.,-1.3,.,.,-2.9
COc1ccc(/C=N/NC(=O)c2nn(-c3ccc(Cl)cc3)c(=O)c3c(N)scc23)cc1,.,-19.7,14.9,.,1.8,2.0
Cc1cc(OCc2cc(C(=O)N3CCCCCC3)no2)cc(C)c1Cl,34.7*,-23.0,-74.2,?,-1.8,1.6
O=[N+]([O-])c1cc(C=NN2CCN(Cc3ccccc3Cl)CC2)ccc1Cl,.,.,.,.,2.1,.
CN(C)S(=O)(=O)c1cccc(NC(=S)N/N=C/c2cccc(O)c2)c1,2.2,-3.5,19.3,-21.4,-3.0,1.6
O=C(CSc1nc2ccccc2c(=O)n1NC(=O)c1ccccc1)c1ccccc1,.,3.6,-61.8,60.4,-3.7,-8.3
C=C1C(=O)C=C[C@]2(C)C[C@@H]3OC(=O)[C@](C)(O)[C@H]3C[C@@H]12,43.0*,1.8,.,-92.7,.,6.6
CC(C)(C)C(=O)/C(=C/c1ccncc1)n1cncn1,-21.2,-39.5,81.6*,-79.8,9.1,-21.7
CN1CCN(CCCn2cnc3c(=O)oc4ccccc4c32)CC1,-1.1,-3.1,4.4,.,.,1.9
CCCC#Cc1ccc2c(c1)COc1c3ccccc3nn1-2,?,2.9,-52.3,51.4,.,-11.8
CC(=O)n1nc2nc(C)cc(C)c2c1N,.,2.1,-5.8,2.9,-0.1,0.8
O=C(CCS(=O)(=O)c1ccccc1Cl)NCCC1=CCCCC1,9.9,3.7,-38.8,40.8,-4.7,1.5
